Results reported in PMC7862700, “An all-to-all approach to the identification of sequence-specific readers for epigenetic DNA modifications on cytosine”.

Tests used:
Assay in all cases: DAPPL (digital affinity profiling via proximity ligation, sequencing); 10 mM Tris-HCl pH 7.5, 50 mM NaCl, 1 mM DTT, 4% glycerol, room temperature, 30 min; GST-TFs on glutathione beads, 16-mer random dsDNA library, 0.1% formaldehyde crosslink after washing; high values mean tight binding
Settings in all cases: protein: recombinant; tags: N-terminal GST; dsDNA, one strand shown
ERF = molecular target: T1, ERF (Homo sapiens, UniProt P50548 1-548)
T1 sequence: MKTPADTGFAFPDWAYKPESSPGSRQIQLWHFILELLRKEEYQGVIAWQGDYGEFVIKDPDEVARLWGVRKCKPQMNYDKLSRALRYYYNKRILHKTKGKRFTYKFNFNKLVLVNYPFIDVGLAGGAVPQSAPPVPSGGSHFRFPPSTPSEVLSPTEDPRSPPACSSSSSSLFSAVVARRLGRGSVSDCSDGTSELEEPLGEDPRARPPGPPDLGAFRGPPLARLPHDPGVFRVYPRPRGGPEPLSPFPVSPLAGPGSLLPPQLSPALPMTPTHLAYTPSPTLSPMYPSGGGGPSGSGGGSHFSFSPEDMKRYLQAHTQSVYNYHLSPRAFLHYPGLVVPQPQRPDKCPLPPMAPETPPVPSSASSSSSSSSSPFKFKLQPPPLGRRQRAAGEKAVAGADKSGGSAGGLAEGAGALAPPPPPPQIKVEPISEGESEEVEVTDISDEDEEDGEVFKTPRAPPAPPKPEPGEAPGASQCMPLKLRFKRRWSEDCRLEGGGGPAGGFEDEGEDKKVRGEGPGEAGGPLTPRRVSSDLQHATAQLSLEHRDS
Summary of the method: (§1)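 In yeast, human transcription factors were expressed with a GST fusion, then pulled down on glutathione beads and given DNA barcodes. Pooled with a tag-only sample, they were exposed to 200 nmole of a 16-mer random double-stranded DNA library (Tris/NaCl/DTT/glycerol buffer, room temperature, 30 min), washed, crosslinked with 0.1% formaldehyde, proximity-ligated using BsaI/T4 ligase for 1 h at 37 °C, PCR-amplified and read on an Illumina NextSeq500. Each hexamer's frequency of reads for a factor, divided by the matching frequency for the tag-only sample, gives the binding signal.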

ETV3L = molecular target: T2, ETV3L (Homo sapiens, UniProt Q6ZN32 1-361)
T2 sequence: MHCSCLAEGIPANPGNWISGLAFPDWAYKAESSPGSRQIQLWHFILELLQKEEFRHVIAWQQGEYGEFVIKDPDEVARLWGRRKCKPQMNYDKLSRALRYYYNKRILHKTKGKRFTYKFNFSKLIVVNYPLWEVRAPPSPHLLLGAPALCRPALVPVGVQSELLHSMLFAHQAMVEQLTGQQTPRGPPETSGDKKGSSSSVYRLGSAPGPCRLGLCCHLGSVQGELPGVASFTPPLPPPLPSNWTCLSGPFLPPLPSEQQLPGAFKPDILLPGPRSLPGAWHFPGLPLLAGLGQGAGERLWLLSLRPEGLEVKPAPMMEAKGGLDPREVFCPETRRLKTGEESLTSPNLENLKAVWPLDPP
Summary of the method: as §1

ETS2 = molecular target: T3, ETS2 (Homo sapiens, UniProt P15036 1-469)
T3 sequence: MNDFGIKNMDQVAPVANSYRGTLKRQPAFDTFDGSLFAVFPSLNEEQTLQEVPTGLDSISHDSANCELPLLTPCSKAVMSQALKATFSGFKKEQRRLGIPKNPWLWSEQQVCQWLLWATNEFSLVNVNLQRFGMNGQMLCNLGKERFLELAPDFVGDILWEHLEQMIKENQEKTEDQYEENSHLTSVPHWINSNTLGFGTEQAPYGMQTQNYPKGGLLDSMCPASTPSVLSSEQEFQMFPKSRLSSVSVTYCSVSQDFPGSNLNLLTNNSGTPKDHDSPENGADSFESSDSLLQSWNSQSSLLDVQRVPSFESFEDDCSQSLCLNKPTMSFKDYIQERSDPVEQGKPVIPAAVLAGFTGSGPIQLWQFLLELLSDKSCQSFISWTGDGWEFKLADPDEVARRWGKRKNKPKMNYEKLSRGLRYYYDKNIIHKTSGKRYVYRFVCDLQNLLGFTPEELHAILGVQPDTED
Summary of the method: as §1

SPDEF = molecular target: T4, SPDEF (Homo sapiens, UniProt O95238 1-335)
T4 sequence: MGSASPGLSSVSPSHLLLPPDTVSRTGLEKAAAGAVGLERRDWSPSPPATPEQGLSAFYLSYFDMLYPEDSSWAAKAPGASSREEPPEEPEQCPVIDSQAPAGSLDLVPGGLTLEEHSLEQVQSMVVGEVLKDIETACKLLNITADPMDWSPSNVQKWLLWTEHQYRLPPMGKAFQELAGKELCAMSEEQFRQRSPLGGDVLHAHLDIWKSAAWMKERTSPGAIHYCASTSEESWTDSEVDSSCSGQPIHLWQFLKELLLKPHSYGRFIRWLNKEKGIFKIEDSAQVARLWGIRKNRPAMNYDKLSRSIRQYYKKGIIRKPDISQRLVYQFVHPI
Summary of the method: as §1

ETV7 = molecular target: T5, ETV7 (Homo sapiens, UniProt Q9Y603 1-341)
T5 sequence: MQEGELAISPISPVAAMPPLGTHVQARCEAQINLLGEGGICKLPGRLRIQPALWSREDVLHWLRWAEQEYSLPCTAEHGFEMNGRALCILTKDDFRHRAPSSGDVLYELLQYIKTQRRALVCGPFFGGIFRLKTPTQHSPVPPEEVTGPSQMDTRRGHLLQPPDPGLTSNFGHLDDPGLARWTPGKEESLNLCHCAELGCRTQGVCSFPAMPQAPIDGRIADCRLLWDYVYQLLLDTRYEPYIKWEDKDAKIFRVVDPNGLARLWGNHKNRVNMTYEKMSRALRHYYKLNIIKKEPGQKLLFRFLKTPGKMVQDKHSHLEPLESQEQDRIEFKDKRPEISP
Summary of the method: as §1

ELF5 = molecular target: T6, ELF5 (Homo sapiens, UniProt Q9UKW6-2 1-255)
T6 sequence: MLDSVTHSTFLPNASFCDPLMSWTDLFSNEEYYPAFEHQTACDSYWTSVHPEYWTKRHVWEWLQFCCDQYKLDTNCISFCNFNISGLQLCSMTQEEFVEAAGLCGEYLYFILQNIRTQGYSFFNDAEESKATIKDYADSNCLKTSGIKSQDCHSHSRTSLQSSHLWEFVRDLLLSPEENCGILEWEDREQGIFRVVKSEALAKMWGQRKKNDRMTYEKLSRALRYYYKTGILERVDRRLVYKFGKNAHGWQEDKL
Summary of the method: as §1

ETV3 = molecular target: T7, ETV3 (Homo sapiens, UniProt P41162-2 1-143)
T7 sequence: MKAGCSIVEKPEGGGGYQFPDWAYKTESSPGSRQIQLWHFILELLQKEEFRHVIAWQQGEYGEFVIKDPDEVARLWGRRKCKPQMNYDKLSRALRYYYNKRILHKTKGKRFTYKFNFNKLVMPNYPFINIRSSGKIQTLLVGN
Summary of the method: as §1

ETV6 = ETV6 (Homo sapiens, UniProt P41212 1-452)
Sequence of ETV6 (P41212 whole entry): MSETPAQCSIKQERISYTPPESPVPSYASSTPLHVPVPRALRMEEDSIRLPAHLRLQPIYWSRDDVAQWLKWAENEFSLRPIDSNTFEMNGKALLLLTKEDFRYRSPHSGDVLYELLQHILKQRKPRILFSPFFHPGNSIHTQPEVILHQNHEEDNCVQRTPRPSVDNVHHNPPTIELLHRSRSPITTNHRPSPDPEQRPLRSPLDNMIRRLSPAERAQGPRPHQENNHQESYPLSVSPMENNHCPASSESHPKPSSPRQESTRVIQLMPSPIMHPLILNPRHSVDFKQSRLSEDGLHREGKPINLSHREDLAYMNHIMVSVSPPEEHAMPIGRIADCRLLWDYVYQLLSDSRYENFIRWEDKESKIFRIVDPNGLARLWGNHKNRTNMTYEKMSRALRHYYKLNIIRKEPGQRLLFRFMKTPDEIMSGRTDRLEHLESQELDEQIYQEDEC
Summary of the method: as §1

| Sequence | binding signal (ERF) | binding signal (ETV3L) | binding signal (ETS2) | binding signal (SPDEF) | binding signal (ETV7) | binding signal (ELF5) | binding signal (ETV3) | binding signal (ETV6) |
| --- | --- | --- | --- | --- | --- | --- | --- | --- |
| GAAACA | 1.34 fold enrichment (6-mer frequency, TF over GST control) | 1.4 fold enrichment (6-mer frequency, TF over GST control) | 1.34 fold enrichment (6-mer frequency, TF over GST control) | 1.3 fold enrichment (6-mer frequency, TF over GST control) | 1.35 fold enrichment (6-mer frequency, TF over GST control) | 1.39 fold enrichment (6-mer frequency, TF over GST control) | 1.37 fold enrichment (6-mer frequency, TF over GST control) | 1.45 fold enrichment (6-mer frequency, TF over GST control) |
| CACCAC | 1.14 fold enrichment (6-mer frequency, TF over GST control) | 1.19 fold enrichment (6-mer frequency, TF over GST control) | 1.15 fold enrichment (6-mer frequency, TF over GST control) | 1.16 fold enrichment (6-mer frequency, TF over GST control) | 1.04 fold enrichment (6-mer frequency, TF over GST control) | 1.11 fold enrichment (6-mer frequency, TF over GST control) | 1.11 fold enrichment (6-mer frequency, TF over GST control) | 1.14 fold enrichment (6-mer frequency, TF over GST control) |
| TATAAG | 1.2 fold enrichment (6-mer frequency, TF over GST control) | 1.21 fold enrichment (6-mer frequency, TF over GST control) | 1.17 fold enrichment (6-mer frequency, TF over GST control) | 1.2 fold enrichment (6-mer frequency, TF over GST control) | 1.18 fold enrichment (6-mer frequency, TF over GST control) | 1.16 fold enrichment (6-mer frequency, TF over GST control) | 1.15 fold enrichment (6-mer frequency, TF over GST control) | 1.19 fold enrichment (6-mer frequency, TF over GST control) |
| ACAACC | 1.19 fold enrichment (6-mer frequency, TF over GST control) | 1.17 fold enrichment (6-mer frequency, TF over GST control) | 1.26 fold enrichment (6-mer frequency, TF over GST control) | 1.28 fold enrichment (6-mer frequency, TF over GST control) | 1.18 fold enrichment (6-mer frequency, TF over GST control) | 1.22 fold enrichment (6-mer frequency, TF over GST control) | 1.29 fold enrichment (6-mer frequency, TF over GST control) | 1.28 fold enrichment (6-mer frequency, TF over GST control) |
| CTAAAT | 1.35 fold enrichment (6-mer frequency, TF over GST control) | 1.43 fold enrichment (6-mer frequency, TF over GST control) | 1.38 fold enrichment (6-mer frequency, TF over GST control) | 1.31 fold enrichment (6-mer frequency, TF over GST control) | 1.34 fold enrichment (6-mer frequency, TF over GST control) | 1.25 fold enrichment (6-mer frequency, TF over GST control) | 1.4 fold enrichment (6-mer frequency, TF over GST control) | 1.3 fold enrichment (6-mer frequency, TF over GST control) |
| TTGCAC | 1.3 fold enrichment (6-mer frequency, TF over GST control) | 1.38 fold enrichment (6-mer frequency, TF over GST control) | 1.11 fold enrichment (6-mer frequency, TF over GST control) | 1.22 fold enrichment (6-mer frequency, TF over GST control) | 1.26 fold enrichment (6-mer frequency, TF over GST control) | 1.22 fold enrichment (6-mer frequency, TF over GST control) | 1.23 fold enrichment (6-mer frequency, TF over GST control) | 1.26 fold enrichment (6-mer frequency, TF over GST control) |
| CGCCCC | 1.28 fold enrichment (6-mer frequency, TF over GST control) | 1.31 fold enrichment (6-mer frequency, TF over GST control) | 1.05 fold enrichment (6-mer frequency, TF over GST control) | 1.18 fold enrichment (6-mer frequency, TF over GST control) | 1.2 fold enrichment (6-mer frequency, TF over GST control) | 1.1 fold enrichment (6-mer frequency, TF over GST control) | 1.16 fold enrichment (6-mer frequency, TF over GST control) | 1.19 fold enrichment (6-mer frequency, TF over GST control) |
| AGGAAG | 1.2 fold enrichment (6-mer frequency, TF over GST control) | 1.33 fold enrichment (6-mer frequency, TF over GST control) | 1.5 fold enrichment (6-mer frequency, TF over GST control) | 1.15 fold enrichment (6-mer frequency, TF over GST control) | 1.23 fold enrichment (6-mer frequency, TF over GST control) | 2.03 fold enrichment (6-mer frequency, TF over GST control) | 1.54 fold enrichment (6-mer frequency, TF over GST control) | 1.71 fold enrichment (6-mer frequency, TF over GST control) |
| CAAATT | 1.17 fold enrichment (6-mer frequency, TF over GST control) | 1.18 fold enrichment (6-mer frequency, TF over GST control) | 1.17 fold enrichment (6-mer frequency, TF over GST control) | 1.12 fold enrichment (6-mer frequency, TF over GST control) | 1.14 fold enrichment (6-mer frequency, TF over GST control) | 1.1 fold enrichment (6-mer frequency, TF over GST control) | 1.13 fold enrichment (6-mer frequency, TF over GST control) | 1.1 fold enrichment (6-mer frequency, TF over GST control) |
